In PubChem BioAssay (Tox21):
Results filed as inconclusive are left out. Activity calls are given as the source filed them. Unless noted, the call rests on the fitted dose curve; in most records, active means well fitted curve in the direction sought with a large enough effect in the repeat runs; inconclusive means weak or mixed curves; inactive means no such curve, though single readings can be large; an effect the other way counts as inactive or inconclusive.

Legend:
[1] = qHTS assay to identify aromatase inhibitors - cell viability counter screen (AID 743084);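 further: cells stimulated with testosterone during compound exposure; nearly all actives have a fitted effect of over 55% in size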
[2] = molecular target: Aryl hydrocarbon receptor (Homo sapiens) (UniProt P35869); experiment: qHTS assay to identify small molecule that activate the aryl hydrocarbon receptor (AhR) signaling pathway (AID 743085);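 further: HG2L7.5c1 human HepG2 liver cells with stably integrated DRE-driven firefly reporter; series mostly up to about 70 µM; nearly all actives have a fitted effect of over 15% in size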
Aryl hydrocarbon receptor (Homo sapiens), sequence (P35869 whole entry, looked up): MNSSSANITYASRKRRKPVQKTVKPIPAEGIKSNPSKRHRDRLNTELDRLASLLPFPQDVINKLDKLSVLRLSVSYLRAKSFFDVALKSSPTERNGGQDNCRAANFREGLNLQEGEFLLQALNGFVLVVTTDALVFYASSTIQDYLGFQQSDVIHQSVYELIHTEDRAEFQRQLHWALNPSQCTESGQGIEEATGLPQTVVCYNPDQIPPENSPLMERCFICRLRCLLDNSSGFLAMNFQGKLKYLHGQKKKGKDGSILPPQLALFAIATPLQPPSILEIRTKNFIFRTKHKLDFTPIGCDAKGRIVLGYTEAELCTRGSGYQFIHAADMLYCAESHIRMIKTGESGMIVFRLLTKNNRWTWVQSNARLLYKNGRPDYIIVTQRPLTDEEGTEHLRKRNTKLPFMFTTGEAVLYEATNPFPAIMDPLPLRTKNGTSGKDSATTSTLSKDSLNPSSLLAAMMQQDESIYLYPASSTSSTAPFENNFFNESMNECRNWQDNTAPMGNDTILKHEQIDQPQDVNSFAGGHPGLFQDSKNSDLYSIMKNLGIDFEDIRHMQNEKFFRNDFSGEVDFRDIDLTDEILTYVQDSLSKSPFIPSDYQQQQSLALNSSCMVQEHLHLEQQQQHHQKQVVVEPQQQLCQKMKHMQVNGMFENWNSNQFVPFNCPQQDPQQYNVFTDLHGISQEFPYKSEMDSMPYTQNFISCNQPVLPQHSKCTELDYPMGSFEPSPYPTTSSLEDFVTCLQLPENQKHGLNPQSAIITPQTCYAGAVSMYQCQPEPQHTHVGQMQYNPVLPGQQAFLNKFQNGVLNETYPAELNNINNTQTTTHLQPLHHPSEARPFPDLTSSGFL
How it was run: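 Luminescence read-out: ONE-Glo reagent, 30 min at room temperature, in HG2L7.5c1 HepG2 reporter cells treated 24 h at 37C. Viability was measured beforehand by CellTiter-Fluor fluorescence after 30 min at 37C.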

[3] = qHTS assay to identify small molecule that activate the aryl hydrocarbon receptor (AhR) signaling pathway - cell viability counter screen (AID 743086);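 further: HepG2 liver cells carrying the AhR DRE luciferase reporter; series mostly up to about 70 µM; nearly all actives have a fitted effect of over 45% in size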
How it was run: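 HepG2-AhR-luc (HG2L7.5c1) cells, 4000/well, were preincubated 5 h at 37C, exposed to compound in qHTS format for 24 hr at 37C, then given CellTiter-Fluor for 30 min; viability was read as fluorescence in the reporter wells.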

[4] = molecular target: Peroxisome proliferator-activated receptor gamma (Homo sapiens) (UniProt P37231); experiment: qHTS assay to identify small molecule agonists of the peroxisome proliferator-activated receptor gamma (PPARg) signaling pathway (AID 743094; active means well fitted activation curve with a large enough effect in the signal ratio in the repeat runs, not every such curve was filed as active; the % refers to the signal ratio)
Peroxisome proliferator-activated receptor gamma (Homo sapiens), sequence (P37231 whole entry, looked up): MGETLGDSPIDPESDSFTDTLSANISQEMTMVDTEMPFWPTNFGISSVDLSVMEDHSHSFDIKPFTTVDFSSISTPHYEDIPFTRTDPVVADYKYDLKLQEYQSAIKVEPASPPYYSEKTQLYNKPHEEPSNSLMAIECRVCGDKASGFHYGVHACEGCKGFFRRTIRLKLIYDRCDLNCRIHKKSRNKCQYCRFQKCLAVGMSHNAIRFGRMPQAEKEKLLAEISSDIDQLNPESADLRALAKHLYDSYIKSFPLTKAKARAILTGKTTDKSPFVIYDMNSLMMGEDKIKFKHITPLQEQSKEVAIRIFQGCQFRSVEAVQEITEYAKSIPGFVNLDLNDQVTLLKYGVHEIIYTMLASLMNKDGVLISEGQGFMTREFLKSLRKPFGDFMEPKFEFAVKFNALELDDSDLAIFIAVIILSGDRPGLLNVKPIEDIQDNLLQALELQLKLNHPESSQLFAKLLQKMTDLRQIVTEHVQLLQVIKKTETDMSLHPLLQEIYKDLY
How it was run: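 Agonism was assessed in a beta-lactamase reporter system, HEK293H cells with a stably integrated UAS-bla construct under PPARg control; the 17 h treatment at 37C preceded a 1 h room-temperature FRET substrate read.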

[5] = molecular target: Peroxisome proliferator-activated receptor gamma (Homo sapiens) (UniProt P37231); experiment: qHTS assay to identify small molecule antagonists of the peroxisome proliferator-activated receptor gamma (PPARg) signaling pathway (AID 743191; calls by dose curve; further: series mostly up to about 63 µM; nearly all actives have a fitted effect of over 30% in size)
How it was run: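 GeneBLAzer PPARg UAS-bla HEK293H cells carrying a UAS-driven beta-lactamase reporter were plated at 3000 cells/well, preincubated 5 h at 37C, then given compound for 17 h at 37C; LiveBLAzer B/G FRET substrate was read after 1 h at room temperature.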

[6] = qHTS assay to identify small molecule antagonists of the peroxisome proliferator-activated receptor gamma (PPARg) signaling pathway - cell viability counter screen (AID 743194); further: nearly all actives have a fitted effect of over 55% in size
How it was run: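 PPARg-UAS-bla HEK293H cells were plated, rested 5 h at 37 C, then treated with compounds plus rosiglitazone (50 nM final) for 17 h at 37 C; viability was then read by CellTiter-Glo luminescence after 30 min at room temperature.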

[7] = qHTS assay for small molecule agonists of the antioxidant response element (ARE) signaling pathway (AID 743202; active means well fitted activation curve with a large enough effect in the signal ratio in the repeat runs, not every such curve was filed as active; the % refers to the signal ratio)
How it was run: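 Following a 16 h, 37 C exposure of reporter HepG2 cells (ARE-driven beta-lactamase, 2,000 cells/well) to compounds, FRET substrate was applied for 2 h at room temperature and fluorescence intensity recorded.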

[8] = qHTS assay for small molecule agonists of the antioxidant response element (ARE) signaling pathway - cell viability counter screen (AID 743203; calls by dose curve; further: nearly all actives have a fitted effect of over 55% in size)
How it was run: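 ATP content via CellTiter-Glo luminescence served as the viability measure. Cells: ARE-bla HepG2, 2,000 per well. Exposure: 16 hrs, 37C/5% CO2.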

[9] = qHTS assay for small molecule activators of the heat shock response signaling pathway - cell viability counter screen (AID 743209); further: nearly all actives have a fitted effect of over 50% in size
How it was run: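 Compounds dissolved in DMSO were added to overnight-plated HSE-bla HeLa cells and left 5 h at 37 C. Cell viability was quantified by luminescence using CellTiter-Glo.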

[10] = qHTS assay for small molecule activators of the heat shock response signaling pathway (AID 743210; active means well fitted activation curve with a large enough effect in the signal ratio in the repeat runs, with a control signal flat, not every such curve was filed as active; the % refers to the signal ratio; further: series mostly up to about 63 µM)
How it was run: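 Heat shock element–beta-lactamase HeLa reporter cells; qHTS with compounds for 5 h at 37 C; detection by FRET substrate fluorescence after 2.5 h at RT.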
On the % scale 0 is the no-effect control and ±100 the full control effect.

CCCCCCCCCCCCCC(=O)OC
inactive: Potency [1] | Potency [2] | Potency [3] | outcome [4] | Potency [5] | outcome [6] | Potency [7] | outcome [8] | outcome [9] | outcome [10]

CC(C)SCc1ccco1
inactive: Potency [1] | Potency [2] | Potency [3] | outcome [4] | Potency [5] | outcome [6] | Potency [7] | outcome [8] | outcome [9] | outcome [10]

CCCCCCCCCCCCCCCCI
inactive: Potency [1] | Potency [2] | Potency [3] | outcome [4] | Potency [5] | outcome [6] | Potency [7] | outcome [8] | outcome [9] | outcome [10]

CCN1CN(CC)CN(CC)C1
inactive: Potency [1] | Potency [2] | Potency [3] | outcome [4] | Potency [5] | outcome [6] | Potency [7] | outcome [8]

CC(C)CCO
inactive: Potency [1] | Potency [2] | Potency [3] | outcome [4] | Potency [5] | outcome [6] | Potency [7] | outcome [8] | outcome [9] | outcome [10]

CCOC(=O)OCC/C(SC(=O)OCC)=C(\C)N(C=O)Cc1cnc(C)nc1N
inactive: Potency [1] | Potency [2] | Potency [3] | outcome [4] | Potency [5] | outcome [6] | Potency [7] | outcome [8] | outcome [9] | outcome [10]

Cc1ccccc1C(=O)N1CC/C(=N\OS(=O)(=O)O)c2ccc(Cl)cc21
inactive: Potency [1] | Potency [2] | Potency [3] | outcome [4] | Potency [5] | outcome [6] | Potency [7] | outcome [8]

C=C[C@@H](C)CCC=C(C)C
inactive: Potency [1] | Potency [2] | Potency [3] | outcome [4] | Potency [5] | outcome [6] | Potency [7] | outcome [8] | outcome [9]

O=C(Nc1cccc(C2=NCCN2)c1)Nc1cccc(C2=NCCN2)c1
inactive: Potency [1] | Potency [2] | Potency [3] | outcome [4] | Potency [5] | outcome [6] | Potency [7] | outcome [8] | outcome [9] | outcome [10]

O=c1[nH]c(=O)c2[nH]c(=O)[nH]c2[nH]1
inactive: Potency [1] | Potency [2] | Potency [3] | outcome [4] | ratio activity, negative = inhibition [5] -6.65% [at 13.2 µM] | activity change, negative = cytotoxicity [6] -35.1% [at 13.2 µM] | activation [7] 2.83% [at 8.36 µM] | viability change, negative = cytotoxic [8] 8.26% [at 8.36 µM] | activity change, negative = cytotoxicity [9] -0.886% [at 13.2 µM] | activation [10] -0.669% [at 13.2 µM]

C1=C\CC/C=C\CC/1
inactive: Potency [1] | Potency [2] | Potency [3] | outcome [4] | Potency [5] | outcome [6] | Potency [7] | outcome [8] | outcome [9] | outcome [10]

O=CN1CCOCC1
inactive: Potency [1] | Potency [2] | Potency [3] | outcome [4] | Potency [5] | outcome [6] | Potency [7] | outcome [8] | outcome [9] | outcome [10]

CCCCC(CC)COC(=O)c1ccccc1 (configuration not stated)
inactive: Potency [1] | Potency [2] | Potency [3] | outcome [4] | Potency [5] | outcome [6] | Potency [7] | outcome [8] | outcome [10]

CCN(CCC#N)c1ccccc1
inactive: Potency [1] | Potency [2] | Potency [3] | outcome [4] | Potency [5] | outcome [6] | outcome [8] | outcome [9] | outcome [10]

CC(=O)Nc1ncc([N+](=O)[O-])s1
inactive: Potency [1] | Potency [2] | Potency [3] | outcome [4] | Potency [5] | outcome [6] | outcome [8] | outcome [9]

O=c1cc(O)c(Cl)c[nH]1
inactive: Potency [1] | Potency [2] | Potency [3] | outcome [4] | Potency [5] | outcome [6] | outcome [8] | outcome [9] | outcome [10]

Cc1oc(=O)oc1CN1CCN(c2cc3c(cc2F)c(=O)c(C(=O)O)c2n3C(C)S2)CC1 (configuration not stated)
inactive: Potency [1] | Potency [2] | Potency [3] | outcome [4] | Potency [5] | outcome [6] | outcome [8] | outcome [9]

C=CCCCCCCCCCCC
inactive: activity change, negative = cytotoxicity [1] 2.95% [at 8.47 µM] | activation [2] -0.125% [at 8.47 µM] | viability change, negative = cytotoxic [3] 0.7% [at 8.47 µM] | activation [4] -4.62% [at 7.08 µM] | ratio activity, negative = inhibition [5] 16.1% [at 5.95 µM] | activity change, negative = cytotoxicity [6] 13.8% [at 5.95 µM] | viability change, negative = cytotoxic [8] 9.33% [at 8.36 µM] | activity change, negative = cytotoxicity [9] -3.82% [at 5.95 µM] | activation [10] -0.0554% [at 5.95 µM]

CC1CCC(C(C)(C)S)C(=O)C1 (configuration not stated)
inactive: Potency [1] | Potency [2] | Potency [3] | outcome [4] | Potency [5] | outcome [6] | outcome [8] | outcome [9] | outcome [10]

C=C(C)C(=O)OC1CC(C)CC(C)(C)C1 (configuration not stated)
inactive: Potency [1] | Potency [2] | Potency [3] | outcome [4] | Potency [5] | outcome [6] | outcome [8] | outcome [9]

O=C(O)/C=C/c1ccccc1
inactive: Potency [1] | Potency [2] | Potency [3] | outcome [4] | outcome [6] | Potency [7] | outcome [8]

CC(C)CCCCCCOC(=O)C1CCCCC1C(=O)OCCCCCCC(C)C (configuration not stated)
inactive: Potency [1] | Potency [2] | Potency [3] | outcome [4] | outcome [6] | Potency [7] | outcome [8] | outcome [9]

CN(C1CCCCC1)S(=O)(=O)c1ccccc1N
inactive: Potency [1] | Potency [2] | Potency [3] | outcome [4] | Potency [5] | outcome [6] | outcome [8] | outcome [9]

CC(=O)/C=C/c1ccco1
inactive: Potency [1] | Potency [2] | Potency [3] | outcome [4] | outcome [6] | Potency [7] | outcome [8] | outcome [9] | outcome [10]

CO[Si](CCCS)(OC)OC
inactive: Potency [1] | Potency [2] | Potency [3] | outcome [4] | Potency [5] | outcome [6] | outcome [8] | outcome [9] | outcome [10]

O=C(O)C(=O)Nc1cccc(-c2nn[nH]n2)c1
inactive: Potency [1] | Potency [2] | Potency [3] | outcome [4] | outcome [6] | Potency [7] | outcome [8] | outcome [9] | outcome [10]

CCCCCCCCCCC
inactive: Potency [1] | Potency [2] | Potency [3] | outcome [4] | Potency [5] | outcome [6] | outcome [8] | outcome [9]
